8 molecules from PubChem BioAssay (Tox21) can be followed below.

Experiment [1] can be described thus: qHTS assay to identify small molecule agonists of the vitamin D receptor (VDR) signaling pathway - cell viability counter screen (AID 743224). Also: nearly all actives have a fitted effect of over 50% in size. Also: potency is read from the fitted curve at half-maximal effect. The essentials: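 VDR-bla cells were preincubated 4 h at 37C/5% CO2, then exposed to compounds for 16 h. After the 2 h room-temperature bla FRET read, CellTiter-Glo was added to the same wells and luminescence read after 30 min.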
For orientation: Quantitative high-throughput screening tests each substance at several concentrations.

The nature of experiment [2]: qHTS assay to identify small molecule antagonists of the vitamin D receptor (VDR) signaling pathway - cell viability counter screen (AID 743225). Also: nearly all actives have a fitted effect of over 50% in size. Also: potency is read from the fitted curve at half-maximal effect. The method, boiled down: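 Compounds were pinned onto VDR-bla HEK 293T cells together with 1-alpha,25-dihydroxyvitamin D3 at 3 nM final. After 16 h at 37C and 5% CO2 plus the reporter readout, cell viability was measured by CellTiter-Glo luminescence (30 min, room temperature).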

The nature of experiment [3]: qHTS assay to identify small molecule agonists of the NFkB signaling pathway - cell viability counter screen (AID 1159515; calls by dose curve; also: nearly all actives have a fitted effect of over 55% in size; also: potency is read from the fitted curve at half-maximal effect). The essentials:
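NFkB-bla ME-180 cells, 2,000/well, were plated overnight at 37 C, 5% CO2, then exposed to compounds in DMSO for 5 hr. After the bla FRET read, CellTiter-Glo was added to the same wells; luminescence was read after 30 min at room temperature.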

The nature of experiment [4]: qHTS assay to identify small molecule agonists of the endoplasmic reticulum stress response signaling pathway - cell viability counter screen (AID 1159517; calls by dose curve; also: nearly all actives have a fitted effect of over 50% in size; also: potency is read from the fitted curve at half-maximal effect). The method, boiled down: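 Cells, HeLa ESRE-bla; density, 1,500/well; dosing, 5 hr at 37 C, 5% CO2; readout, CellTiter-Glo luminescence after 30 min RT.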
Experiment [5] is described as follows: qHTS assay to identify small molecule antagonists of the retinoid-related orphan receptor gamma (ROR-gamma) signaling pathway - cell viability counter screen (AID 1159520). Also: nearly all actives have a fitted effect of over 50% in size. Also: potency is read from the fitted curve at half-maximal effect. The essentials:
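Cytotoxicity was read from cellular ATP (CellTiter-Glo luminescence) after 16 hr at 37 C with 1 uM doxycycline induction. The inducer was added 2 hr after compound transfer to Tet-on ROR gamma CHO cells.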

For experiment [6], the target named is Nuclear receptor ROR-gamma (Homo sapiens) (UniProt P51449). Nature of the experiment: qHTS assay to identify small molecule antagonists of the retinoid-related orphan receptor gamma (ROR-gamma) signaling pathway (AID 1159521; also: nearly all actives have a fitted effect of over 50% in size; also: potency is read from the fitted curve at half-maximal effect). The essentials: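 Test compounds were applied to Tet-on RORγ CHO cells 2 h ahead of doxycycline hyclate (1 uM final). Luciferase reporter activity was quantified by luminescence after 16 h at 37 C and 5% CO2.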

Experiment [7] in a line: qHTS assay to identify small molecule agonists of the AP-1 signaling pathway - cell viability counter screen (AID 1159525; calls by dose curve; also: nearly all actives have a fitted effect of over 55% in size; also: potency is read from the fitted curve at half-maximal effect). The method, boiled down: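 Luminescent ATP readout (Cell Titer Glo, 30 min RT), normalised to DMSO and tetra n-octyl ammonium bromide controls. Cells were ME-180 AP-1-bla in 0.5% dialyzed FBS Opti-MEM, with a 5 h, 37 °C compound exposure.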
A short description of experiment [8]: qHTS assay to identify small molecule agonists of the RXR signaling pathway - cell viability counter screen (AID 1159529). Also: nearly all actives have a fitted effect of over 50% in size. Also: potency is read from the fitted curve at half-maximal effect. The essentials:
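Compounds dissolved in DMSO were pinned onto HEK 293T cells carrying a beta-lactamase reporter under RXR-alpha control and incubated 16 hr. Cytotoxicity was then quantified by CellTiter-Glo luminescence.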

Experiment [9] can be described thus: qHTS assay to identify small molecule antagonists of the retinoid acid receptor (RAR) signaling pathway - cell viability counter screen (AID 1159551). Also: nearly all actives have a fitted effect of over 35% in size. Also: potency is read from the fitted curve at half-maximal effect. The method, boiled down:
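C3RL4 cells were seeded overnight at 37 C, then treated with compounds plus 1 uM (final) retinol for 6 h at 37 C. Viability was read as ATP by CellTiter-Glo luminescence after 30 min at room temperature.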

The nature of experiment [10]: qHTS assay to identify small molecule antagonists of the retinoic acid receptor (RAR) signaling pathway (AID 1159552; also: nearly all actives have a fitted effect of over 50% in size; also: potency is read from the fitted curve at half-maximal effect). The essentials: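 Test chemicals and DMSO controls were pin-transferred onto C3RL4 cells a day after seeding; retinol (1 uM final) followed at once. Luminescent reporter output was quantified after 6 hr of co-incubation and 30 min with detection reagent.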

Experiment [11] in a line: qHTS assay to identify small molecule antagonists of the estrogen related receptor (ERR) signaling pathway from Tox21 library - cell viability counter screen (AID 1224834). Also: nearly all actives have a fitted effect of over 30% in size. Also: potency is read from the fitted curve at half-maximal effect. The method, boiled down: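 ERR reporter cells were plated 6 h before compound addition, then exposed to test compounds in DMSO for 17.5 h at 37 C. Viability was read as CellTiter-Fluor fluorescence after a 30-minute incubation at 37 C.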

The target of experiment [12] is Luciferin 4-monooxygenase (Photinus pyralis) (UniProt P08659). Put plainly: qHTS assay to identify small molecule inhibitors of firefly luciferase (AID 1224835). Also: nearly all actives have a fitted effect of over 25% in size. Also: potency is read from the fitted curve at half-maximal effect. The method, boiled down: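 Inhibition of purified Photinus luciferase is measured by luminescence. Substrate levels (D-luciferin, ATP) sit at their KM values. Each compound is tested in a concentration series.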
Chain of Luciferin 4-monooxygenase (Photinus pyralis) (P08659 whole entry, looked up): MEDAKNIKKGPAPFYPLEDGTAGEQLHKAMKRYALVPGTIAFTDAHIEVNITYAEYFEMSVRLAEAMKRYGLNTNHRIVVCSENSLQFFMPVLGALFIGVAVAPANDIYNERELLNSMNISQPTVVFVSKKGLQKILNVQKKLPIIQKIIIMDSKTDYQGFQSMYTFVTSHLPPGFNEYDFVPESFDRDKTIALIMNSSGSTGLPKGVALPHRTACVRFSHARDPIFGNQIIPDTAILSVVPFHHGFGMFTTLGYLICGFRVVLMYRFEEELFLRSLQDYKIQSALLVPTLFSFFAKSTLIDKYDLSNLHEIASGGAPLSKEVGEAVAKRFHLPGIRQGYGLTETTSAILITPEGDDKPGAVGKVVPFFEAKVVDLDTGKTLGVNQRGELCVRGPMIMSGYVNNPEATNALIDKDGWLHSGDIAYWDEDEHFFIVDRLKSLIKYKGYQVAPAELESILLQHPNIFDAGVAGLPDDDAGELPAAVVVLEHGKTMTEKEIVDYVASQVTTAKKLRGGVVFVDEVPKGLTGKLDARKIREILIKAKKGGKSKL

Experiment [13] has as its target Retinoic acid receptor RXR-alpha (Homo sapiens) (UniProt P19793). Nature of the experiment: qHTS assay to identify small molecule agonists of the RXR signaling pathway (AID 1159527; calls by dose curve; also: nearly all actives have a fitted effect of over 35% in size). The method, boiled down: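 Using 9-cis retinoic acid as the reference agonist, chemicals were tested in HEK 293T cells […] for 16 hr; substrate loading lasted 2 hr at room temperature.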

Experiment [14] can be described thus: qHTS assay to identify small molecule agonists of the retinoic acid receptor (RAR) signaling pathway (AID 1159553). The essentials:
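C3RL4 cells carrying a RARE luciferase reporter were plated overnight at 37 C, then exposed to compounds in DMSO for 6 hr at 37 C and 5% CO2. Luminescence was read 30 min after luciferase reagent addition at room temperature.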

Experiment [15] can be described thus: qHTS assay to identify small molecule agonists of the AP-1 signaling pathway (AID 1159526; calls by dose curve).
The nature of experiment [16]: qHTS assay to identify small molecule agonists of the estrogen related receptor (ERR) signaling pathway (AID 1224820). The essentials: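 Quantitative HTS of the LOPAC library used NTP ERR reporter cells treated 18 h at 37 C. Signal is luminescence after One-Glo addition and a 30 min room-temperature incubation.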
Experiment [17] can be described thus: qHTS assay to identify small molecule antagonists of the estrogen related receptor signaling pathway with the pleiotropic PPARgamma coactivator (PGC) cell viability counter screen (AID 1224822; also: series mostly up to about 46 µM). The essentials: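 PGC/ERR cells were seeded at 2,000 cells/well, rested 6 h at 37 C/5% CO2, then given compounds in DMSO by pin tool and incubated 17.5 h at 37 C. Viability came from CellTiter-Fluor fluorescence after 30 min.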

A short description of experiment [18]: qHTS assay to identify small molecule agonists of the estrogen related receptor signaling pathway with the pleiotropic PPARgamma coactivator (PGC) (AID 1224823). The essentials:
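Cell-based luciferase assay in the NTP-supplied PGC/ERR line, 2,000 cells/well; 18 h compound exposure at 37 C, luminescence after One-Glo.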

Results filed as inconclusive are left out. Active and inactive are the calls of the source. Unless noted, calls follow the shape of the dose curve; as a rule, active = well fitted curve in the direction sought with a large enough effect in the repeat runs; inconclusive = weak or mixed curves; inactive = no such curve, though single readings can be large; an effect the other way counts as inactive or inconclusive.

Chain of Retinoic acid receptor RXR-alpha (Homo sapiens) (P19793 whole entry, looked up): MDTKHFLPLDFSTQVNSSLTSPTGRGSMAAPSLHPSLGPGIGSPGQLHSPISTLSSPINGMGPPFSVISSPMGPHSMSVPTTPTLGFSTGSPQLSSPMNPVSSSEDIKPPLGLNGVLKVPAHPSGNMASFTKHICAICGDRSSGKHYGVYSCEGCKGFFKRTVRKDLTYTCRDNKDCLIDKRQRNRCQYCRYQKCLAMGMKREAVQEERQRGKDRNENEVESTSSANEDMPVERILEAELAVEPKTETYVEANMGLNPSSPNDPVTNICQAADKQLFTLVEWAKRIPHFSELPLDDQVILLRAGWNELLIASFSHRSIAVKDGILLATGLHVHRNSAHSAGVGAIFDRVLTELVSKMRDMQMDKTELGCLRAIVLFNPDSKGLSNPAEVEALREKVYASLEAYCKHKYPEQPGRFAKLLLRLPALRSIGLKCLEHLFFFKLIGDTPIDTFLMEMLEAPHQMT

On to `CCCCc1oc2ccc(NS(C)(=O)=O)cc2c1C(=O)c1ccc(OCCCN(CCCC)CCCC)cc1`, for which the Potency is 26.6 µM (active) in experiment [1]; 23.9 µM (active) in experiment [2]; 26.8 µM (active) in [3]; 21.3 µM (active) in experiment [4]; 26.6 µM (active) in experiment [5]; 23.7 µM (active) in [6]. Further, the Potency in experiment [7] is 19 µM (active); in experiment [8], 9.52 µM (active); in experiment [9], 26.6 µM (active); in [10], 16.8 µM (active); in experiment [11], 21.1 µM (active). In addition, the Potency result in experiment [12] is “inactive”.
On to `CCOC(=O)O[C@]1(C(=O)OCCl)CC[C@H]2[C@@H]3CCC4=CC(=O)C=C[C@]4(C)[C@H]3[C@@H](O)C[C@@]21C`, for which the Potency result in experiment [1], in [2], in [3], in [4], in experiment [5] and in experiment [6] was “inactive” each time. Also, the Potency entry in experiment [7], in experiment [13], in experiment [8], in [9], in [10] and in experiment [14] was “inactive” in each case. For the same molecule, the Potency entry in experiment [11] and in experiment [12] was “inactive” each time.
As for `O=[N+]([O-])c1ccccc1Nc1ccccc1`, the Potency result in [1], in experiment [2], in experiment [3], in experiment [4], in [5] and in [7] was “inactive” throughout. The Potency result in [15], in experiment [13], in experiment [8], in experiment [9], in [10] and in [14] was “inactive” throughout. Moreover, the Potency result in [11] and in experiment [12] was “inactive” in each case.
As for `CN(C)[C@@H]1C(=O)C(C(N)=O)=C(O)[C@@]2(O)C(=O)C3=C(O)c4c(O)ccc(Cl)c4[C@@H](O)[C@H]3C[C@@H]12`, the Potency entry in [1], in [2], in [3], in [4], in experiment [5] and in experiment [7] was “inactive” in each case. Besides, the Potency entry in experiment [15], in experiment [8], in experiment [9], in experiment [10], in [14] and in experiment [17] was “inactive” each time. The Potency entry in [11] and in experiment [12] was “inactive” each time. The molecule was called inactive in experiment [16] and in experiment [18].
As to `Cc1cccc(S(=O)(=O)O)c1C`, the Potency result in experiment [1], in experiment [2], in [3], in [4], in experiment [5] and in [7] was “inactive” in each case. For the same molecule, the Potency entry in [15], in [8], in experiment [9], in experiment [14], in experiment [11] and in experiment [12] was “inactive” in each case.
As for `Cc1[nH]nc2c1N=C(c1ccccc1Cl)c1cc([N+](=O)[O-])ccc1N2`, the Potency in [2] was 21.9 µM (active); in [4], 43.6 µM (active); in experiment [5], 54.5 µM (active); in experiment [6], 21.7 µM (active); in experiment [7], 30.9 µM (active); in [8] it was 34.7 µM (active). The Potency in experiment [10] is 30.6 µM (active); in experiment [11], 24.3 µM (active); in experiment [12] it was 63.3 µM (active). Also, the Potency result in experiment [3] is “inactive”.
For `CCCCCCCC[N+](CCCCCCCC)(CCCCCCCC)CCCCCCCC`, the Potency in experiment [1] was 8.69 µM (active); in experiment [2] it was 7.75 µM (active); in experiment [3] it was 24.5 µM (active); in [4], 43.6 µM (active); in [5], 8.62 µM (active); in experiment [6], 6.1 µM (active). The results for the Potency in experiment [7], in experiment [8] and in experiment [11] were 15.5 µM (active), 13.8 µM (active) and 24.3 µM (active), respectively.
In the case of `O=C(Nc1cccc(C(F)(F)F)c1)c1cc(Br)cc(Br)c1O`, the Potency is 17.4 µM (active) in experiment [2]; 54.9 µM (active) in experiment [3]; 24.5 µM (active) in experiment [4]; 10.9 µM (active) in experiment [5]; 1.37 µM (active) in experiment [6]; 21.9 µM (active) in [8]. In addition, in experiment [12], the Potency is 3.99 µM (active). In addition, the Potency result in [10] and in experiment [14] was “inactive” throughout.
